Test results taken from PubChem BioAssay (EPA / NIEHS).
Calls of active or inactive are those of the source. The calls were made as follows: active = hit-call score of the fitted dose curve at least 0.9, where 1 is the maximum; inactive = score below 0.9.

Columns and labels:
Settings in all cases: mRNA level, 48 h; actives raise or lower the signal
[1] = read-out: Insulin Like Growth Factor 1 (IGF1), IGF1 (gene 3479); assay: LTEA_HepaRG_IGF1: Life Technologies and Expression Analysis (LTEA) Assay for Insulin Like Growth Factor 1 (IGF1) using HepaRG (AID 2283506)
Procedure, shortened: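 Differentiated human HepaRG cells were dosed for 48 h in serum-free induction medium with 0.5% DMSO, eight half-log concentrations up to 100 uM, in duplicate. IGF1 mRNA was quantified by qRT-PCR normalized to ACTB, GAPDH, POLR2A; bidirectional fitting versus DMSO.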

[2] = read-out: Intercellular Adhesion Molecule 1 (ICAM1), ICAM1 (gene 3383); assay: LTEA_HepaRG_ICAM1: Life Technologies and Expression Analysis (LTEA) Assay for Intercellular Adhesion Molecule 1 (ICAM1) using HepaRG (AID 2283507)
Procedure, shortened: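 HepaRG, 48 h exposure, 8-pt half-log series from 100 uM, 0.5% DMSO vehicle, duplicates. Readout: TaqMan qRT-PCR mRNA, housekeeping-normalized (ACTB/GAPDH/POLR2A). Bidirectional curve fit vs DMSO baseline.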

[3] = read-out: Insulin-like growth factor-binding protein 1 (IGFBP1), IGFBP1 (gene 3484); assay: LTEA_HepaRG_IGFBP1: Life Technologies and Expression Analysis (LTEA) Assay for Insulin-like growth factor-binding protein 1 (IGFBP1) using HepaRG (AID 2283508)
Procedure, shortened: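 qRT-PCR mRNA read-out (TaqMan, Fluidigm array), normalised to three housekeeping genes; HepaRG cells, 48 h exposure, 8-pt half-log series from 100 uM, 0.5% DMSO vehicle; bidirectional curve fit vs DMSO baseline.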

[4] = read-out: Interleukin 6 (IL6), IL6 (gene 3569); assay: LTEA_HepaRG_IL6: Life Technologies and Expression Analysis (LTEA) Assay for Interleukin 6 (IL6) using HepaRG (AID 2283509)
Procedure, shortened: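 HepaRG cells exposed in duplicate for 48 h to eight half-log concentrations, top 100 uM, in 0.5% DMSO serum-free induction medium. mRNA measured by qRT-PCR, normalized to ACTB, GAPDH and POLR2A. Bidirectional fit versus DMSO.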

[5] = read-out: Interleukin 6 Receptor (IL6R), IL6R (gene 3570); assay: LTEA_HepaRG_IL6R: Life Technologies and Expression Analysis (LTEA) Assay for Interleukin 6 Receptor (IL6R) using HepaRG (AID 2283510)
Procedure, shortened: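 Differentiated human HepaRG cells, plated 48 h then switched to serum-free induction medium, were dosed in duplicate for 48 h at eight half-log concentrations up to 100 uM in 0.5% DMSO. IL6R mRNA quantified by qRT-PCR, normalized to ACTB/GAPDH/POLR2A; bidirectional fit versus DMSO.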

[6] = read-out: Potassium channel subfamily K member 1 (KCNK1), KCNK1 (gene 3775); assay: LTEA_HepaRG_KCNK1: Life Technologies and Expression Analysis (LTEA) Assay for Potassium channel subfamily K member 1 (KCNK1) using HepaRG (AID 2283511)
Procedure, shortened: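 Differentiated HepaRG cells, 48 h exposure in serum-free induction medium with 0.5% DMSO; 8 concentrations, half-log from 100 uM, duplicate. KCNK1 mRNA by qRT-PCR, normalized to ACTB, GAPDH, POLR2A; bidirectional fit vs DMSO.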

[7] = read-out: Keratin 19 (KRT19), KRT19 (gene 3880); assay: LTEA_HepaRG_KRT19: Life Technologies and Expression Analysis (LTEA) Assay for Keratin 19 (KRT19) using HepaRG (AID 2283512)
Procedure, shortened: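 HepaRG, 48 h chemical exposure, 8-pt half-log CRC from 100 uM, 0.5% DMSO vehicle, duplicates. Readout: TaqMan qRT-PCR of KRT19 mRNA, housekeeping-normalized (ACTB/GAPDH/POLR2A). Bidirectional fit vs DMSO baseline.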

[8] = read-out: JUN Transcription Factor, JUN (gene 3725); assay: LTEA_HepaRG_JUN: Life Technologies and Expression Analysis (LTEA) Assay for JUN Transcription Factor using HepaRG (AID 2283513)
Procedure, shortened: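 Differentiated HepaRG cells were exposed to chemicals for 48 h in serum-free induction medium, 8 concentrations from 100 uM in half-log steps, 0.5% DMSO vehicle, in duplicate. JUN mRNA was quantified by TaqMan qRT-PCR, normalized to ACTB, GAPDH, POLR2A.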

[9] = read-out: Lipase C (LIPC), LIPC (gene 3990); assay: LTEA_HepaRG_LIPC: Life Technologies and Expression Analysis (LTEA) Assay for Lipase C (LIPC) using HepaRG (AID 2283514)
Procedure, shortened: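 HepaRG cells, 48 h after plating, treated in duplicate for 48 h in serum-free induction medium over 8 half-log concentrations from 100 uM, 0.5% DMSO. LIPC mRNA by TaqMan qRT-PCR normalized to ACTB/GAPDH/POLR2A; bidirectional fit versus DMSO.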

[10] = read-out: Lipoprotein lipase (LPL), LPL (gene 4023); assay: LTEA_HepaRG_LPL: Life Technologies and Expression Analysis (LTEA) Assay for Lipoprotein lipase (LPL) using HepaRG (AID 2283515)
Procedure, shortened: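 Differentiated HepaRG cells, plated 48 h, then exposed 48 h in serum-free induction medium to 8 concentrations (top 100 uM, half-log steps) in 0.5% DMSO, duplicate. LPL mRNA measured by qRT-PCR, normalized to ACTB, GAPDH and POLR2A.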

[11] = read-out: MicroRNA 122 (MIR122), gene 406906; assay: LTEA_HepaRG_MIR122: Life Technologies and Expression Analysis (LTEA) Assay for MicroRNA 122 (MIR122) using HepaRG (AID 2283516); also: the transcript read is the microRNA miR-122
Procedure, shortened: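 Differentiated human HepaRG cells were exposed 48 h in serum-free induction medium to eight half-log concentrations (top 100 uM, 0.5% DMSO). Transcript level was measured by TaqMan qRT-PCR, normalized to ACTB, GAPDH and POLR2A, and fitted bidirectionally versus DMSO.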

[12] = read-out: matrix metalloproteinase-3 (MMP3), MMP3 (gene 4314); assay: LTEA_HepaRG_MMP3: Life Technologies and Expression Analysis (LTEA) Assay for matrix metalloproteinase-3 (MMP3) using HepaRG (AID 2283519)
Procedure, shortened: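 HepaRG cells (~100,000/well) in serum-free induction medium were dosed in duplicate for 48 h with an 8-point half-log series from 100 uM, 0.5% DMSO. MMP3 mRNA was quantified by Fluidigm TaqMan qRT-PCR, normalized to three housekeeping genes.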

[13] = read-out: Paternally Expressed 10 (PEG10), PEG10 (gene 23089); assay: LTEA_HepaRG_PEG10: Life Technologies and Expression Analysis (LTEA) Assay for Paternally Expressed 10 (PEG10) using HepaRG (AID 2283520)
Procedure, shortened: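 Differentiated HepaRG cells, plated 48 h then switched to serum-free induction medium, were exposed in duplicate for 48 h to eight half-log concentrations topping at 100 uM in 0.5% DMSO. PEG10 mRNA was quantified by TaqMan qRT-PCR, normalised to ACTB, GAPDH and POLR2A.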

[14] = read-out: Nuclear factor NF-kappa-B p105 subunit (Homo sapiens) (UniProt P19838); assay: LTEA_HepaRG_NFKB1: Life Technologies and Expression Analysis (LTEA) Assay for Nuclear Factor Kappa B Subunit 1 (NFKB1) using HepaRG (AID 2283521);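 also: TaqMan qRT-PCR transcript normalised to ACTB GAPDH and POLR2A housekeeping genes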
Procedure, shortened: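 HepaRG, 48 h exposure; 8-pt half-log series from 100 uM in 0.5% DMSO; duplicates. Readout: NFKB1 mRNA by qRT-PCR (Fluidigm arrays), housekeeping-normalized. Gain/loss fit vs DMSO baseline.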

[15] = read-out: Protein phosphatase 2A (PPP2R4), PTPA (gene 5524); assay: LTEA_HepaRG_PPP2R4: Life Technologies and Expression Analysis (LTEA) Assay for Protein phosphatase 2A (PPP2R4) using HepaRG (AID 2283522)
Procedure, shortened: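 Differentiated HepaRG cells in serum-free induction medium were exposed in duplicate for 48 h to eight concentrations, top 100 uM with half-log dilutions, in 0.5% DMSO. PPP2R4 mRNA was quantified by TaqMan qRT-PCR, normalized to ACTB, GAPDH and POLR2A.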

[16] = read-out: Phosphatase and tensin (PTEN), PTEN (gene 5728); assay: LTEA_HepaRG_PTEN: Life Technologies and Expression Analysis (LTEA) Assay for Phosphatase and tensin (PTEN) using HepaRG (AID 2283523)
Procedure, shortened: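 HepaRG cells, 48 h after plating, exposed in duplicate for 48 h in serum-free induction medium to 8 half-log concentrations up to 100 uM (0.5% DMSO). PTEN mRNA by qRT-PCR, normalized to ACTB, GAPDH, POLR2A; bidirectional fit versus DMSO.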

[17] = read-out: solute carrier (SLC22A1), SLC22A1 (gene 6580); assay: LTEA_HepaRG_SLC22A1: Life Technologies and Expression Analysis (LTEA) Assay for solute carrier (SLC22A1) using HepaRG (AID 2283524)
Procedure, shortened: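 Differentiated human HepaRG cells in serum-free induction medium, exposed 48 h in duplicate to 8-point half-log series from 100 µM top in 0.5% DMSO. SLC22A1 mRNA by TaqMan qRT-PCR normalized to ACTB, GAPDH, POLR2A; bidirectional fit versus DMSO.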

[18] = read-out: Pyruvate Dehydrogenase Kinase 4 (PDK4), PDK4 (gene 5166); assay: LTEA_HepaRG_PDK4: Life Technologies and Expression Analysis (LTEA) Assay for Pyruvate Dehydrogenase Kinase 4 (PDK4) using HepaRG (AID 2283525)
Procedure, shortened: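 HepaRG cells plated 48 h, then switched to serum-free induction medium and exposed in duplicate for 48 h to 8 half-log concentrations from 100 uM in 0.5% DMSO. PDK4 mRNA measured by qRT-PCR, normalized to ACTB, GAPDH and POLR2A; bidirectional fit versus DMSO.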

[19] = read-out: matrix metalloproteinase-10 (MMP10), MMP10 (gene 4319); assay: LTEA_HepaRG_MMP10: Life Technologies and Expression Analysis (LTEA) Assay for matrix metalloproteinase-10 (MMP10) using HepaRG (AID 2283517)
Procedure, shortened: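 Differentiated HepaRG cells in serum-free induction medium exposed 48 h in duplicate to 8-point half-log series up to 100 uM in 0.5% DMSO. mRNA quantified by qRT-PCR, normalised to ACTB, GAPDH, POLR2A; bidirectional fit versus DMSO.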

[20] = read-out: MYC, MYC (gene 4609); assay: LTEA_HepaRG_MYC: Life Technologies and Expression Analysis (LTEA) Assay for MYC using HepaRG (AID 2283518)
Procedure, shortened: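 qRT-PCR read-out of MYC transcript (Fluidigm TaqMan, housekeeping-normalized) after 48 h chemical exposure of HepaRG cells; eight concentrations, top 100 uM, half-log steps. Bidirectional curve fitting against 0.5% DMSO vehicle baseline.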

Measured: AC50

Sequence of Nuclear factor NF-kappa-B p105 subunit (Homo sapiens) (P19838 whole entry, looked up): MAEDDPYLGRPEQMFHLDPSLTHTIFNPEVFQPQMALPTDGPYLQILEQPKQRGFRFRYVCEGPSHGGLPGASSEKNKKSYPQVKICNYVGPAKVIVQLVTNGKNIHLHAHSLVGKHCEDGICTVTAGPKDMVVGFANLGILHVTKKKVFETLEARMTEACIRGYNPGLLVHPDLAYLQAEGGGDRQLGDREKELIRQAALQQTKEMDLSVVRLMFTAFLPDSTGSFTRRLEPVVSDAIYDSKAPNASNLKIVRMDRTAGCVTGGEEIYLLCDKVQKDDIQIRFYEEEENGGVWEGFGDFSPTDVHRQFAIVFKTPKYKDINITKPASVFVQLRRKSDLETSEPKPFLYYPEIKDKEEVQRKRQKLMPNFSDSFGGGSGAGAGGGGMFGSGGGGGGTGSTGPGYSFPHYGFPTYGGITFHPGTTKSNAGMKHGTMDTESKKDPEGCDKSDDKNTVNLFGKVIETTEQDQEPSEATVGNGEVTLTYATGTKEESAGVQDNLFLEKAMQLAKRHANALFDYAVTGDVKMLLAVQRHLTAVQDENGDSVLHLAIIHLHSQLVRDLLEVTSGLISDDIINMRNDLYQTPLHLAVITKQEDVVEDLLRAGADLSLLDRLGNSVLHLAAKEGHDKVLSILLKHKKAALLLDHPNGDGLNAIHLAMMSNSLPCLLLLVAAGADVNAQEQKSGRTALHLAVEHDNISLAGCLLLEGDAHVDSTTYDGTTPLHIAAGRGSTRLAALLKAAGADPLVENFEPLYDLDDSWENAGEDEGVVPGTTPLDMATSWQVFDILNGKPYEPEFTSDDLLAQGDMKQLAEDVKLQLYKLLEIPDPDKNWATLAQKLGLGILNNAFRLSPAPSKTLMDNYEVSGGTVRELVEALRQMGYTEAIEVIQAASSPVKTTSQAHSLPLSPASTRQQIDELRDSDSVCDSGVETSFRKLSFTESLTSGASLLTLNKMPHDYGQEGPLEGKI

CN(C)c1ccc(C(=O)c2ccc(N(C)C)cc2)cc1
inactive: [1] | [2] | [3] | [4] | [5] | [6] | [8] | [10] | [11] | [12] | [14] | [15] | [16]
active: [7] 13.5 µM | [9] 33 µM | [13] 22.3 µM | [17] 50 µM | [18] 25.8 µM

[O-][Cl+]O
inactive: [1] | [2] | [4] | [5] | [6] | [7] | [8] | [9] | [10] | [11] | [19] | [20] | [12] | [13] | [14] | [16] | [17] | [18]

CCN(CC)N=O
inactive: [1] | [2] | [3] | [4] | [5] | [6] | [7] | [8] | [9] | [10] | [11] | [12] | [13] | [14] | [15] | [16] | [17] | [18]

N#CC(Br)Br
inactive: [1] | [2] | [3] | [4] | [5] | [6] | [7] | [8] | [9] | [10] | [19] | [12] | [13] | [14] | [16] | [17] | [18]

CCC12COCN1COC2
inactive: [1] | [2] | [4] | [5] | [6] | [7] | [8] | [9] | [10] | [11] | [19] | [12] | [13] | [14] | [15] | [16] | [17] | [18]

Clc1ccc(Cl)c(Cl)c1
inactive: [1] | [2] | [3] | [4] | [5] | [6] | [7] | [8] | [9] | [11] | [20] | [12] | [16] | [18]
active: [10] 50 µM | [13] 50 µM | [17] 20 µM

CC(C)N(Cc1ccccc1)C(=O)C(C)(C)C
active: [1] 25.6 µM | [13] 28.8 µM
inactive: [2] | [4] | [5] | [6] | [7] | [8] | [9] | [10] | [11] | [19] | [20] | [12] | [14] | [15] | [16] | [17] | [18]

c1ccc2c(c1)-c1cccc3cccc-2c13
active: [13] 50 µM
inactive: [1] | [2] | [3] | [4] | [5] | [6] | [7] | [8] | [9] | [10] | [11] | [12] | [14] | [15] | [16] | [17] | [18]
